The text below walks through data of PubChem BioAssay.

Each structure is given as a SMILES string. Where “and” joins values, the source holds several entries; their conditions need not be identical. Equal values may be shown once. Calls of active or inactive are those of the source.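 Rule for the calls, unless noted: active = compounds that lower viability of the colon cancer cells in the luminescence readout, with no numeric limit stated; inactive = the rest.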

The nature of test [1]: compounds altering viability of human ES cells (AID 493140; call rule not given here;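 note: cells exposed to compounds for four days before counting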). To be noted: human embryonic stem cell survival screen; stronger effect = higher value.
Test [2] is described as follows: P. berghei load reduction in hepatocytes – cell-based, HepG2, luciferase luminescence, HepG2 viability, primary screen (AID 624349; in the data active = parasite load remaining mostly below about 12%, no sharp cut-off; inactive = mostly above about 10%;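 note: 100% = mean of DMSO negative control wells on the same plate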). As to conditions: P. berghei liver stage in HepG2, luciferase luminescence, concentration not given here; parasite load remaining: stronger effect = lower value; viability: measured here: HepG2 viability without parasites.
Test [3] in a line: Wnt pathway potentiators raising nuclear beta-catenin – imaging, WNT3A-conditioned medium, mouse C2C12, NPC library, primary screen (AID 1117326; in the data active = nuclear beta-catenin stimulation mostly above about 4.2%, no sharp cut-off; inactive = mostly below about 10%). As to conditions: stronger effect = higher value.
The nature of test [4]: stimulators of insulin release from INS-1E, primary screen, cell-based, 5 mM glucose, NPC library (AID 1117329;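 active = compound raises insulin release from rat beta cells at 5 mM glucose, no numeric limit stated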). To be noted: rat INS-1E insulin secretion, at 10 µM, stronger effect = higher value.
Test [5] is described as follows: growth inhibition of GSK3B-pretreated HCT116 cells – cell-based, CellTiter-Glo, 0.2 to 20 µM (AID 1117336;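 active = compounds lowering colon cancer cell viability after pretreatment blocking the GSK3B kinase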). As to conditions: HCT116 viability after GSK3B inhibitor, at 20 µM, stronger effect = higher value. (ATP-based viability assays read luminescence as a measure of living cells.)
Test [6] in a line: inhibition of endothelial tube formation, primary screen, imaging, VEGF stimulated, CD31 staining, tube area, NPC library (AID 1117340;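 active = compound that reduces growth-factor-driven endothelial tube area in a mixed cell culture, no cutoff stated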). To be noted: VEGF-stimulated ADSC/ECFC co-culture, at 10 µM, stronger effect = higher value.
Test [7] can be described thus: GLP1 release stimulators, primary, NCI-H716, NPC library (AID 1117341;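 active = compound raises GLP1 secretion from the human gut endocrine cells, with no numeric limit stated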). As to conditions: NCI-H716 cells, at 10 µM, stronger effect = higher value.
The nature of test [8]: HCT116 colon cancer cell growth inhibition, primary screen, CellTiter-Glo luminescence, NPC library (AID 1117342;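 active = compounds that lower survival of HCT116 colon cancer cells in the luminescence readout, no numeric limit stated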). As to conditions: at 20 µM (top of the series).
A short description of test [9]: reduced SW480 viability measured with CellTiter-Glo, NPC library, primary (AID 1117343). As to conditions: CellTiter-Glo luminescence; at 20 µM (top of the series) unless noted.
A short description of test [10]: NPC library primary testing for decreased DLD-1 cell viability via CellTiter-Glo (AID 1117346;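 active = compounds that lower survival of DLD-1 colon cancer cells in the luminescence readout, no cutoff given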). As to conditions: DLD-1 viability, CellTiter-Glo luminescence; at 20 µM (top of the series).
Test [11] in a line: viability loss with induced miR-34 in A549 – imaging, A549 dox-inducible miR-34, nuclei and caspase counts, primary screen (AID 1347080;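 active = compounds whose cell count with miR-34 switched on is under 0.7 times the count with it off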). As to conditions: A549 miR-34 inducible, Hoechst nuclei count, 48 h.
Test [12] in a line: MELAS cybrid and Rieske KO viability enhancers – cell-based, MELAS cybrids, Rieske KO mouse fibroblasts, CellTiter-Glo, primary screen (AID 1508586;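 active = mean z-score across replicates of 1.96 or higher in either the MELAS or the Rieske mutant cell line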;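 note: z relative to plate mean and SD of compound and empty wells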). As to conditions: low glucose.
The target of test [13] is NAD(+) hydrolase SARM1 (Homo sapiens) (UniProt Q6SZW1). The test is described as follows: blocking NAD cleavage by SARM1 SAM-TIR – cell lysate, NAD-Glo luminescence (AID 1508614;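 active = compound whose remaining NAD level is above about 45 nM, limit read from the data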;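 note: higher remaining NAD means stronger inhibition of SARM1 NADase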). As to conditions: SAM-TIR HEK293T lysate NADase, at 1 µM, stronger effect = higher value.
In test [14] the target is Mitogen-activated protein kinase 7 (Homo sapiens) (UniProt Q13164). Kind of test: Gal4-ERK5 driven luciferase induction – cell-based, HTS, primary screen (AID 1508626;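 active = luciferase signal above three times the same-plate solvent-only control wells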;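 note: luciferase driven by Gal4-ERK5 fusion binding five Gal4 sites before minimal TATA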). As to conditions: HeLa Gal4-ERK5 transactivation, 18 h, at 5 µM, stronger effect = higher value.
Test [15] can be described thus: galactose survival enhancers in mitochondrial complex I cybrids – cell-based, galactose medium, ATP luminescence, primary screen (AID 1645843;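 active = z-score of at least 1.8 in each of two replicates, scored against plate mean and spread of sample wells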;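 note: positive z means more ATP and so rescue of galactose-driven cybrid death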). As to conditions: complex I mutant cybrid cells, 72 h, stronger effect = higher value.
The mark [16] stands for this setting: stronger effect = lower value, cell number ratio, induced over uninduced.
Where [17] appears, read: measured here: relative caspase fold change +Dox/-Dox.
Where [18] appears, read: measured here: total cells with miR-34 induction, stronger effect = lower value.
Where [19] appears, read: measured here: total cells without miR-34 induction.
Where [20] appears, read: MELAS cybrid survival, CellTiter-Glo 48 h, stronger effect = higher value.
[21] abbreviates: Rieske KO mouse fibroblast survival, CellTiter-Glo 72 h.

Chain of NAD(+) hydrolase SARM1 (Homo sapiens) (Q6SZW1 whole entry, looked up, the tested form may be a part): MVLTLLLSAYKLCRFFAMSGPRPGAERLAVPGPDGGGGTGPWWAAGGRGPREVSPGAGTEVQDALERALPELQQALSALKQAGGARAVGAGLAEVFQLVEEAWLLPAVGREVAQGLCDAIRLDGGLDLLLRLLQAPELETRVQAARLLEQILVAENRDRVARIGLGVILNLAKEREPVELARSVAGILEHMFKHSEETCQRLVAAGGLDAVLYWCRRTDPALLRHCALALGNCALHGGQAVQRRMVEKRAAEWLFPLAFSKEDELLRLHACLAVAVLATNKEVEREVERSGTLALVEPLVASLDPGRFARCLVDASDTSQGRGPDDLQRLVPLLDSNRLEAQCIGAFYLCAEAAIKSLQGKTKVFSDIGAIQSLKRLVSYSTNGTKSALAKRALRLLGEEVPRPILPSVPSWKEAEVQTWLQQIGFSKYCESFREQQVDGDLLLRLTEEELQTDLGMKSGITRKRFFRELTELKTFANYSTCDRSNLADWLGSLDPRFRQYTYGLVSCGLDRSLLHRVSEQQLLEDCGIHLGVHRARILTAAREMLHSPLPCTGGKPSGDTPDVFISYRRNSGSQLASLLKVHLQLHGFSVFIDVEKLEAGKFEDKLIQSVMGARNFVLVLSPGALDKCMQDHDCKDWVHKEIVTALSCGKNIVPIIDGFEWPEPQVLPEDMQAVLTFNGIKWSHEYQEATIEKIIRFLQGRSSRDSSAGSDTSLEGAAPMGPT
Chain of Mitogen-activated protein kinase 7 (Homo sapiens) (Q13164 whole entry, looked up, the tested form may be a part): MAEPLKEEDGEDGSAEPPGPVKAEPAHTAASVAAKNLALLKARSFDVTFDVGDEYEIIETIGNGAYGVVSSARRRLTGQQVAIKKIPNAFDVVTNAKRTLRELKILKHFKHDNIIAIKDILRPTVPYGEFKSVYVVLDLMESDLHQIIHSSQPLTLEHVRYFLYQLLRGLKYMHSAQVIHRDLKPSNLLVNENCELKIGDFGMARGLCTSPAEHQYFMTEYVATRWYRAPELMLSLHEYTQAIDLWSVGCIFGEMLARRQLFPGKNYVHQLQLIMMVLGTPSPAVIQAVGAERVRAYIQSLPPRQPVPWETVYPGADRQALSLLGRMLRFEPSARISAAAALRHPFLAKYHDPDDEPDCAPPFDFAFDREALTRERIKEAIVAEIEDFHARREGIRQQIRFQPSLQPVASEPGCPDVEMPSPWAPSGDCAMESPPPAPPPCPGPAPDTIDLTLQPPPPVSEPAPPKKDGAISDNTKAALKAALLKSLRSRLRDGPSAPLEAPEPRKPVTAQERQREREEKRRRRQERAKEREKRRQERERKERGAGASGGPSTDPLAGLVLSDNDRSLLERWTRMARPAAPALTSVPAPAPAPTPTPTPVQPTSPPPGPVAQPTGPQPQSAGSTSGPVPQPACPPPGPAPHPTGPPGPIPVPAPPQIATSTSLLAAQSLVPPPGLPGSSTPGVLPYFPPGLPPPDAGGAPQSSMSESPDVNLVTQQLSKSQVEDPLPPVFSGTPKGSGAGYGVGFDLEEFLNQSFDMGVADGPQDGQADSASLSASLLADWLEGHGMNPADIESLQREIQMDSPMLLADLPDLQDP

As usually defined, the viability is a read-out of living cells in per cent, often relative to untreated cells. As for `C/C(=C(\CCOP(=O)(O)O)SC(=O)c1ccccc1)N(C=O)Cc1cnc(C)nc1N`, in test [1], the survival is 11 (inactive). Further, in test [2], the parasite load remaining is 106% (inactive). For the same compound, in test [2], the viability came to 102%. Further, the nuclear beta-catenin stimulation is -2.6% (inactive) in test [3] (at 10 µM) and -0.9% in [3] (stimulation, at 2 µM). For the same compound, in [4], the insulin secretion stimulation is 1.6% (inactive). The viability decrease in test [5] was -1.5% (inactive). Moreover, the tube area decrease in test [6] is -4.8% (inactive). Moreover, the GLP1 secretion stimulation in test [7] was -2.7% (inactive). Besides, in test [8], the inhibition of viability was 4.6% (inactive). In addition, the results for the viability decrease (inhibition) in test [9] and in [10] were -2.1% (inactive) and -1% (inactive), respectively. The values for the fold change in test [11] (setting [16]) and in [11] (setting [17]) were 0.873 (inactive) and 1.12, respectively. Further, the cell count was 8510 in test [11] (setting [18]) and 9750 in test [11] (setting [19]). The values for the z-score in [12] (setting [20]) and in test [12] (setting [21]) were 0.178 (inactive) and 0.46, respectively.
Consider `CN(C)CCn1nnnc1SCC1=C(C(=O)O)N2C(=O)[C@@H](NC(=O)Cc3csc(N)n3)[C@H]2SC1`, for which the survival in test [1] is 7.25 (inactive). In addition, the parasite load remaining in test [2] was 47.4% (inactive) and 69.6% (inactive). In test [2], the viability was 114% and 74.2%. The nuclear beta-catenin stimulation in test [3] (at 10 µM) is -1.2% (inactive); in [3] (stimulation, at 2 µM), 1.1%. The insulin secretion stimulation in test [4] was 2.8% (inactive). The viability decrease in [5] is 4.6% (inactive). Moreover, in test [6], the tube area decrease was -30.8% (inactive). For the same compound, the GLP1 secretion stimulation in [7] is -3% (inactive). In addition, the inhibition of viability in test [8] was -8.3% (inactive). The viability decrease (inhibition) in test [9] was 4.5% (inactive); in test [10], -6.8% (inactive). Moreover, the fold change was 0.874 (inactive) in [11] (setting [16]) and 1.13 in test [11] (setting [17]). The cell count in test [11] (setting [18]) was found to be 8320; in test [11] (setting [19]), 9520. The z-score is -0.0188 (inactive) in [12] (setting [20]) and -0.0723 in [12] (setting [21]).
With `CCC(=O)c1ccc(O)cc1`, the nuclear beta-catenin stimulation was 2.6% (inactive) in test [3] (at 10 µM) and -0.5% in test [3] (stimulation, at 2 µM). Besides, the insulin secretion stimulation in [4] is 0.1% (inactive). Besides, the viability decrease in test [5] was 8.05% (inactive). Moreover, in [6], the tube area decrease was 5.9% (inactive). Further, the GLP1 secretion stimulation in test [7] is -2.3% (inactive). The inhibition of viability in test [8] was 16.7% (inactive). Also, the viability decrease (inhibition) in test [9] is 60.1% (active); in [10], 25.2% (inactive). The fold change in test [11] (setting [16]) is 0.903 (inactive); in test [11] (setting [17]), 0.966. Besides, the cell count in test [11] (setting [18]) came out at 7980; in [11] (setting [19]), 8840. Besides, the remaining NAD in test [13] is 10 nM (inactive).
As for `O=C1[O][Bi][O]c2ccccc21`, the parasite load remaining in test [2] is 39.8% (inactive). Moreover, the viability in test [2] was 103%. For the same compound, the nuclear beta-catenin stimulation in test [3] (at 10 µM) was 0.6% (inactive); in test [3] (stimulation, at 2 µM) it was 0.8%. Further, the insulin secretion stimulation in [4] is 2.7% (inactive). Further, in test [5], the viability decrease was 13.3% (inactive). Moreover, in test [6], the tube area decrease is -3.4% (inactive). The GLP1 secretion stimulation in [7] is 1.9% (inactive). The inhibition of viability in test [8] was 14% (inactive). Also, the results for the viability decrease (inhibition) in test [9] and in test [10] were 28.1% (inactive) and 3.2% (inactive), respectively. Also, the fold change in test [11] (setting [16]) was 0.887 (inactive); in [11] (setting [17]), 3.11. Further, the cell count in [11] (setting [18]) was 12000; in test [11] (setting [19]), 13500. Further, the remaining NAD in [13] was 52 nM (active). In addition, the luciferase signal in test [14] is 60 AU (inactive).
Take `CC1(C)CC1C(=O)NC(=CCCCCSCC(N)C(=O)O)C(=O)O` (stereo unspecified): the nuclear beta-catenin stimulation in test [3] (at 10 µM) was -2.2% (inactive); in [3] (stimulation, at 2 µM), -0.6%. Also, the insulin secretion stimulation in test [4] is 2.2% (inactive). Besides, the viability decrease in test [5] is 15.4% (inactive). In test [6], the tube area decrease was 26.1% (inactive). The GLP1 secretion stimulation in [7] is -4.3% (inactive). Moreover, the inhibition of viability in test [8] is 37.8% (inactive). Besides, the figures for the viability decrease (inhibition) in test [9] and in [10] were 28.9% (inactive) and -4% (inactive), respectively. The fold change in test [11] (setting [16]) is 0.936 (inactive); in test [11] (setting [17]) it was 1.99. For the same compound, the cell count amounted to 9810 in test [11] (setting [18]) and 10500 in [11] (setting [19]). The z-score in test [15] is 0.555 (inactive).
